Test results published in PubChem BioAssay.
The source made the active and inactive calls. Unless noted, how the calls were made is not given here.

Columns and labels:
[1] = HepG2 liver cancer cell viability effects, profiling panel, resazurin fluorescence, 24 h, PK04 Diversity Set (AID 1172); conditions: higher = more signal
[2] = basal S. cerevisiae growth modulation, no modifier, primary screen, OD600, strain BY4716, 24 h, basal condition (AID 1173); conditions: OD600, 24 h, higher = more signal, called active from +8 up or from −8 down
[3] = MM1S myeloma cell viability, profiling panel, resazurin fluorescence, basal, 24 h, PK04 Diversity Set (AID 1174); conditions: higher = more signal, called active from +8 up or from −8 down;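 further: MM1S multiple myeloma cell line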
[4] = target: Dihydroorotate dehydrogenase (quinone), mitochondrial (Plasmodium falciparum (isolate 3D7)) (UniProt Q08210); assay: PfDHODH enzyme inhibitors, primary screen, biochemical, C-terminal His tag, absorbance 600 nm (AID 1175); conditions: DCIP absorbance 600 nm, higher = more signal, called active from +8 up or from −8 down;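 further: recombinant parasite enzyme with a five histidine tag at its C terminus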
[5] = P. aeruginosa biofilm formation inhibitors, primary screen, strain PAO1, LB-PBS medium, absorbance 600 nm (AID 1176); conditions: P. aeruginosa PAO1 growth/biofilm, A600, 12 h; higher = more signal
[6] = S. cerevisiae RM11-1a growth modifiers, primary screen, strain RM11-1a, OD600, basal, 24 h (AID 1177); conditions: OD600, 24 h, higher = more signal, called active from +8 up or from −8 down;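 further: cultures grown under basal conditions with no added stressor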
[7] = E. coli acrAB mutant growth effects, primary screen, E. coli filamentation inducers, strain DRC39, OD650, 24 h (AID 1178); conditions: higher = more signal, called active from +8 up or from −8 down;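 further: growth measured as culture turbidity by optical density at 650 nm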
[8] = E. coli acrAB mutant growth effects, primary screen, E. coli filamentation inducers, strain DRC39, OD650, 48 h (AID 1179);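 further: screen aims at cell division blockers that make cells filament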; conditions: E. coli DRC39 delta-acrAB growth, higher = more signal, called active from +8 up or from −8 down
[9] = RPMI8226 myeloma cell viability, profiling panel, resazurin fluorescence, basal, 24 h, PK04 Diversity Set (AID 1180); conditions: higher = more signal;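 further: RPMI8826 multiple myeloma cell line at 5000 cells per well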
[10] = target: E3 ubiquitin-protein ligase XIAP (Homo sapiens) (UniProt P98170); assay: XIAP binders, primary screen, biophysical, small-molecule microarray, fluorescence 635 nm (AID 1181); conditions: small-molecule microarray binding, higher = more signal;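 further: score merges 667 nm emission and signal to noise over triplicate slides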
[11] = system: XIP peptide (Xip251-270) binding; assay: small-molecule binders of XIP peptide, primary screen, biochemical, small-molecule microarray, fluorescence 635/667 nm, 0.1 µg/mL protein (AID 1182); conditions: fluorescent protein binding, 635 nm, higher = more signal, called active from +8 up or from −8 down
XIP peptide (Xip251-270) = assay: small-molecule binders of XIP peptide, primary screen, biochemical, small-molecule microarray, fluorescence 635/667 nm, 0.5 µg/mL protein (AID 1183); conditions: small-molecule microarray binding, fluorescence 635 nm; higher = more signal
[12] = Plasmodium falciparum growth inhibition, primary screen, strain 3D7, DAPI fluorescence, 100 nL (AID 1184);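 further: parasites grown inside human red blood cells in medium with human serum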; conditions: P. falciparum 3D7 growth, 3 d, higher = more signal
[13] = target: Homeobox protein Hox-A13 (Mus musculus) (UniProt Q62424); assay: inhibitors of HoxA13-DNA binding, primary screen, biochemical, fluorescence polarization, labeled oligonucleotide (AID 1185); conditions: 15 min, higher = more signal, called active from +8 up or from −8 down
[14] = inhibitors of hydroxyurea-induced Chk1 phosphorylation, primary screen, imaging, HeLa, phospho-Chk1 antibody, percent positive cells (AID 1186); conditions: hydroxyurea-induced phospho-Chk1 immunofluorescence imaging, higher = more signal
[15] = inhibitors of hydroxyurea-induced Chk1 phosphorylation, primary screen, imaging, HeLa, phospho-Chk1 nuclear intensity (AID 1187); conditions: hydroxyurea-induced phospho-Chk1 immunofluorescence imaging, higher = more signal

Chain of E3 ubiquitin-protein ligase XIAP (Homo sapiens) (P98170 whole entry, looked up): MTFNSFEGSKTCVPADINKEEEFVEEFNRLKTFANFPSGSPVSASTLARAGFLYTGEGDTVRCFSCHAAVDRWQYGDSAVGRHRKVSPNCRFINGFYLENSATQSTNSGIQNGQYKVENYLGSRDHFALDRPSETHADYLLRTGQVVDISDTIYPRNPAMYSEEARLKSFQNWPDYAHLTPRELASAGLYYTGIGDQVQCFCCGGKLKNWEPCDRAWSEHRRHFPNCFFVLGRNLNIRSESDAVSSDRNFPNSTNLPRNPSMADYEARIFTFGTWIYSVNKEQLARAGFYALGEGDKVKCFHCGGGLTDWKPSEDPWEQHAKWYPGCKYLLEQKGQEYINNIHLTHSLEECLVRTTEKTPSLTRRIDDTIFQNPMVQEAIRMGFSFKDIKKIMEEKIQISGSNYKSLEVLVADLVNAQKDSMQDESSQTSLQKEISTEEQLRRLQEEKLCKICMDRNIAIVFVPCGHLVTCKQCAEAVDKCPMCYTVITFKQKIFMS
Chain of Dihydroorotate dehydrogenase (quinone), mitochondrial (Plasmodium falciparum (isolate 3D7)) (Q08210 whole entry, looked up): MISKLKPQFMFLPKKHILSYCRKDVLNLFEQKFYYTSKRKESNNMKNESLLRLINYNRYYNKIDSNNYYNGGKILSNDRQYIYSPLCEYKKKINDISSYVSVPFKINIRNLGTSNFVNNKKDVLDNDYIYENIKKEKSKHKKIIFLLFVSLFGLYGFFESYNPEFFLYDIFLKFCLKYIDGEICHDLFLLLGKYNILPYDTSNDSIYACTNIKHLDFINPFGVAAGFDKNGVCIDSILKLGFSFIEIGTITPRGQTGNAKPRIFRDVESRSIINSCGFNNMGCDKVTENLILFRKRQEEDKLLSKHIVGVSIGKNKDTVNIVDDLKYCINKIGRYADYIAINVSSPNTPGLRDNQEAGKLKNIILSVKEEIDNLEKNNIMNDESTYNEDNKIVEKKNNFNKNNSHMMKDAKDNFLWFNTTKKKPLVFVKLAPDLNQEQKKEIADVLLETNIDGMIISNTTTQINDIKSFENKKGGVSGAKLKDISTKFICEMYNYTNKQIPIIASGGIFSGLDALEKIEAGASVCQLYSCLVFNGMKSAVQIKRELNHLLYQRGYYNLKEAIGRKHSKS
Chain of Homeobox protein Hox-A13 (Mus musculus) (Q62424 whole entry, looked up): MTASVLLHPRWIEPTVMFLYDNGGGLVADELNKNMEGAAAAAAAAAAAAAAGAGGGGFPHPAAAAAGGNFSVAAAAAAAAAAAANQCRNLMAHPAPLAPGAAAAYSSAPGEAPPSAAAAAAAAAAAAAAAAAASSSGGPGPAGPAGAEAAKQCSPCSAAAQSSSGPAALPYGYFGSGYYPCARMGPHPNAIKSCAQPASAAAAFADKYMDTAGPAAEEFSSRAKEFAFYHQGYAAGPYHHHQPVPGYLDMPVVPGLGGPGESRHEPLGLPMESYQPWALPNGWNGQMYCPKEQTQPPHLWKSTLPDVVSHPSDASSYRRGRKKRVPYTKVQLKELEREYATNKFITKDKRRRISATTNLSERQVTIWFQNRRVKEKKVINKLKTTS

Structure (SMILES)	z-score [1]	z-score [2]	z-score [3]	composite z-score [4]	z-score [5]	z-score [6]	z-score [7]	z-score [8]	z-score [9]	composite z-score [10]	composite z-score [11]	composite z-score (XIP peptide (Xip251-270))	z-score [12]	z-score [13]	z-score [14]	z-score [15]
CN1C(=O)[C@]2(CCS(=O)(=O)c3ccccc3)N=C(c3ccc(OCCCO)cc3)O[C@@H]2c2ccccc21	-0.0688	0.902 (inactive)	-0.101 (inactive)	0.349 (inactive)	-0.0279 (inactive)	2.34 (inactive)	0.124 (inactive)	-0.687 (inactive)	-1.02	0.0506	2.2 (inactive)	0.897	-2.32	-5.03 (inactive)	-0.122 (inactive)	0.271 (inactive)
COCCOC(=O)N1C(=O)[C@@]2(c3cc(C#CCC(C(=O)OC)C(=O)OC)ccc31)[C@H](C(N)=O)[C@H]1C(=O)O[C@H](c3ccccc3)[C@H](c3ccccc3)N1[C@@H]2c1ccc(OCCO)cc1	0.58	1.53 (inactive)	-0.456 (inactive)	-0.383 (inactive)	2.88 (inactive)	3.39 (inactive)	0.71 (inactive)	0.108 (inactive)	-1.81	0.0251	0.572 (inactive)	0.813	-2.07	-0.183 (inactive)	-0.153 (inactive)	0.0973 (inactive)
CCN(CC)c1ccc(N2CC=CC34O[C@@H]5C=CCOC(=O)[C@@H]5[C@H]3C(=O)N(CCCO)[C@@H]4C2=O)cc1 (some centres undefined)	-0.527	-0.746 (inactive)	0.242 (inactive)	-1.47 (inactive)	0.537 (inactive)	-0.049 (inactive)	1.27 (inactive)	0.715 (inactive)	0.4	0.107	0.309 (inactive)	0.306	-1.55	-4.02 (inactive)	-0.232 (inactive)	-0.569 (inactive)
C=CCOC(=O)[C@H]1[C@@H]2C(=O)O[C@@H](c3ccccc3)[C@@H](c3ccccc3)N2[C@@H](c2ccc(OCCOC(=O)[C@H]3C[C@H]4C(=O)NCC(=O)N4[C@H]3c3ccc(O)cc3)cc2)[C@]12C(=O)Nc1ccc(I)cc12	0.0134	1.27 (inactive)	0.478 (inactive)	0.383 (inactive)	2.83 (inactive)	1.7 (inactive)	0.157 (inactive)	0.987 (inactive)	0.642	-0.0351	-0.256 (inactive)	0.7	-1.83	2.46 (inactive)	-1.06 (inactive)	-1.08 (inactive)
